Sampled rows, rich in hits. Any-hit rate of the full collection: about 3.6%.
MITF act = activators of MITF-driven TRPM1 promoter activity in SK-MEL-5 cells | SK-MEL-5 TRPM1-promoter luciferase, 24 h; % of positive control, neutral wells = 0 | 300,000 tested, 0.75% active | activation, % at 12.5 µM | AID 588334;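 active = mean activation of at least 80% with every replicate also reaching 80%; inconclusive = mean reaches 80% but some replicate falls short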;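 also: 0% = neutral control wells and 100% = parthenolide positive control wells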
PHOSPHO1 inh = blocks human PHOSPHO1 phosphatase activity; inhibition, % at 13.3 µM; Q8TCT1; recombinant PHOSPHO1, absorbance phosphatase assay; 290,000 tested, 1.1% active; in the data active = inhibition above about 60%
Target sequence (Q8TCT1 whole entry, looked up): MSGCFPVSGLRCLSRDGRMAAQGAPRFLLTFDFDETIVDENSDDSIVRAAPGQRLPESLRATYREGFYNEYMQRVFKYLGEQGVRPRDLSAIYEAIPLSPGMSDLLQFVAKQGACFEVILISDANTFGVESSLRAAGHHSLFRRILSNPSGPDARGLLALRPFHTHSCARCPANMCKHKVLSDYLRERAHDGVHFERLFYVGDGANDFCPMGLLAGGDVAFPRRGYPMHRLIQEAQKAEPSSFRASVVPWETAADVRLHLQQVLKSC
esBAF inh = blocks esBAF chromatin remodeling in mouse ES cells. Bmi1-luciferase knock-in reporter, 24 h; 100% = twice the neutral-well signal. reporter increase, % at 12.5 µM. 350,000 tested, 2% active; in the data active = activation above about 40%; inconclusive = no clear call, values can overlap the other calls;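 also: 0% = median of the plate's neutral control wells and 100% = double that signal; a rise in the Bmi1 reporter signal indicates esBAF inhibition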
A3G deaminase = blocks human APOBEC3G single-stranded DNA deamination | inhibition, % at 20 µM | recombinant A3G, ssDNA deamination FAM/TAMRA fluorescence | AID 493012 | Q9HC16 | 330,000 tested, 0.28% active;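 active = inhibition of at least 40% at 20 µM, with no more than 30% in the related APOBEC3A deaminase screen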;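 also: plate controls were DMSO wells with A3G for no effect and wells lacking A3G enzyme for full effect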
Wnt act = Wnt/beta-catenin pathway activation | 300,000 tested, 1.2% active | Wnt/beta-catenin reporter cell assay, activator, plate reader | activation, % at 9.35 µM; in the data active = activation above about 30%, passing the limit was not always enough; inconclusive = no clear call, values can overlap the other calls;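 also: 0% = neutral control wells and 100% = positive control wells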
A3A deaminase = inhibitors of human APOBEC3A DNA deaminase | P31941 | recombinant A3A, FAM/TAMRA ssDNA deamination fluorescence | inhibition, % at 20 µM | 330,000 tested, 0.41% active | AID 493011;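 active = at least 40% inhibition at 20 µM here, with at most 30% in a related deaminase screen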;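 also: plate controls were A3A with DMSO for no effect and wells lacking A3A enzyme for full effect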
Target sequence (P31941 whole entry, looked up): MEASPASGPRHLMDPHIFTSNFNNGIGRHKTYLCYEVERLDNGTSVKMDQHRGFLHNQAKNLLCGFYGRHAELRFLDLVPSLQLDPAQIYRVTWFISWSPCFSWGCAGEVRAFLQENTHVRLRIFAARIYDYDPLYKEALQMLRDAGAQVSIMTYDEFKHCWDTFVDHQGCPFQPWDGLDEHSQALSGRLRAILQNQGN
The depositor's hits bear a star.

Results for CCc1nnc(NC(=O)c2sc3nc4cc(C)ccc4cc3c2N)s1 ?
PHOSPHO1 inh: 99*; esBAF inh: 49*; A3G deaminase: -8; A3A deaminase: -4

How did Cc1ccc(NC(=O)c2ccoc2C)cc1C do in these assays?
MITF act: 25; PHOSPHO1 inh: -6; A3G deaminase: -11; Wnt act: 31*; A3A deaminase: -2

How did C[C@H]1CN([C@@H](C)CO)C(=O)CCCn2cc(nn2)CO[C@@H]1CN(C)Cc1ccc(-c2ccccc2)cc1 do in these assays?
esBAF inh: 3

Results for Cc1cccc(Oc2coc3cc(OC(=O)c4cncc(Br)c4)ccc3c2=O)c1 ?
MITF act: 2; PHOSPHO1 inh: 10; esBAF inh: 34*; A3G deaminase: -7; Wnt act: 3; A3A deaminase: 2

Results for CSc1nc(N)nc(SCC(=O)c2ccc(C)cc2)c1C#N ?
MITF act: 54; PHOSPHO1 inh: 14; esBAF inh: 61*; A3G deaminase: -4; A3A deaminase: -5

How did CN1CCN(S(=O)(=O)c2ccc(NN)nc2)CC1 do in these assays?
MITF act: -2; esBAF inh: -7; A3G deaminase: -8; Wnt act: 57*; A3A deaminase: 0

How did CCC(=O)N1[C@@H]2CN(C(=O)Nc3cccc(Cl)c3)c3ccccc3[C@@H]2[C@@H]1CO do in these assays?
esBAF inh: 0

Results for CCCn1c(=O)c2ccccc2n2c(SCC(=O)c3cc(C)n(CC4CCCO4)c3C)nnc12 (stereo not given) ?
PHOSPHO1 inh: 66*

Results for C[C@H](CO)N1C[C@H](C)[C@H](CN(C)S(=O)(=O)c2cccs2)Oc2c(NS(=O)(=O)c3cn(C)cn3)cccc2C1=O ?
esBAF inh: -4

Results for CN(C(=O)c1ccco1)c1nnc(C23CC4CC(CC(C4)C2)C3)s1 ?
PHOSPHO1 inh: -14; esBAF inh: 67*; A3G deaminase: -2; Wnt act: 23; A3A deaminase: -3

How did Cc1cc(OCC#N)nc(N)n1 do in these assays?
MITF act: 2; PHOSPHO1 inh: 20; esBAF inh: 2; A3G deaminase: 12; Wnt act: -2; A3A deaminase: -2

Results for Cc1cc(=O)[nH]c2ccc(S(=O)(=O)N3CCOCC3)cc12 ?
MITF act: 0; PHOSPHO1 inh: 73*; esBAF inh: 2; A3G deaminase: -1; Wnt act: -3; A3A deaminase: 1

What do the screens show for `Cc1cccc(C)c1Nc1n[nH]c(=S)s1`?
esBAF inh: 5; Wnt act: 2

What do the screens show for `O=c1[nH]c2ccccc2nc1-c1ccc(Cl)cc1`?
PHOSPHO1 inh: 35; A3G deaminase: 3; Wnt act: 51*; A3A deaminase: 3

How did COCC(=O)Nc1ccc2c(c1)[C@@H]1C[C@H](CC(=O)NCc3cccnc3)O[C@H](CO)[C@@H]1O2 do in these assays?
esBAF inh: 6

Results for Cc1cc(C)nc(NC(=S)NC(=O)c2ccccc2)n1 ?
PHOSPHO1 inh: -8; esBAF inh: 27; A3G deaminase: -3; Wnt act: 3; A3A deaminase: -5

How did COc1ccc(OC)c(/C=C/C(=O)N2C(=O)c3cccc(N)c3C2=O)c1 do in these assays?
MITF act: -53; PHOSPHO1 inh: 3; A3G deaminase: 0; Wnt act: 0; A3A deaminase: 0

How did Fc1ccccc1NC(=S)NCCc1ccc(Cl)cc1 do in these assays?
MITF act: inconclusive; PHOSPHO1 inh: -20; esBAF inh: 59*; A3G deaminase: -6; Wnt act: 21; A3A deaminase: -4

Results for CCOc1ccc(C2CC(=O)n3nc(C45CC6CC(CC(C6)C4)C5)nc3S2)cc1OC (stereo not given) ?
MITF act: 3; PHOSPHO1 inh: 84*; esBAF inh: -8; A3G deaminase: 1; A3A deaminase: 0

What do the screens show for `COc1ccc(C(=O)/C(=C/c2cccs2)c2nc3ccccc3o2)cc1`?
MITF act: 7; PHOSPHO1 inh: -14; esBAF inh: 21; A3G deaminase: 1; Wnt act: 12; A3A deaminase: 4

Results for Cc1ccc(S(=O)(=O)C(C#N)c2nc3ccccc3nc2N2CC(C)OC(C)C2)cc1C (stereo not given) ?
MITF act: -6; PHOSPHO1 inh: 78*; esBAF inh: -6; A3G deaminase: -1; Wnt act: -1; A3A deaminase: 1

What do the screens show for `CCCOc1ccc(-c2csc3nc[nH]c(=O)c23)cc1`?
MITF act: 48; PHOSPHO1 inh: 44; esBAF inh: inconclusive; A3G deaminase: -5; Wnt act: 38*; A3A deaminase: -2

Results for CC(C)NC(=O)N(C)C[C@H]1OCCCC[C@H](C)Oc2ccc(NS(=O)(=O)c3ccccc3)cc2C(=O)N([C@H](C)CO)C[C@@H]1C ?
esBAF inh: -3

What do the screens show for `C[C@@H]1CN([C@H](C)CO)C(=O)c2cc(-c3cncnc3)cnc2O[C@H]1CN(C)C(=O)c1ccccc1F`?
esBAF inh: 2

How did Cc1ccc(NC(=O)c2ccc3c(c2)CCN3S(C)(=O)=O)cc1 do in these assays?
esBAF inh: 66*; Wnt act: 45*

How did CCNc1nc(-c2ccc(Cl)cc2)cs1 do in these assays?
MITF act: 111*; PHOSPHO1 inh: 22; esBAF inh: 90*; A3G deaminase: -6; A3A deaminase: -4

Results for CN(C)C(=O)C[C@H]1CC[C@@H]2[C@H](COC[C@@H](O)CN2Cc2nccs2)O1 ?
esBAF inh: -3

How did COc1cccc(NC(=O)c2ccnc(N3CCC(C(=O)NCc4ccccc4OC)CC3)c2)c1 do in these assays?
MITF act: 43; PHOSPHO1 inh: 19; esBAF inh: 73*; A3G deaminase: -4; Wnt act: 11; A3A deaminase: -5

Results for CCOc1ccc(N(Cc2ccc(OC)c(OC)c2)C(=O)c2ccco2)cc1 ?
PHOSPHO1 inh: 26; A3G deaminase: -6; Wnt act: -2; A3A deaminase: 20

How did COc1ccc(-c2cc(C(=O)N3CCN(c4ccc(F)cc4)CC3)no2)cc1OC do in these assays?
MITF act: -6; PHOSPHO1 inh: 35; esBAF inh: -4; A3G deaminase: -7; Wnt act: -1; A3A deaminase: -3

How did COc1ccc(-c2cc3nc(CCl)[nH]c(=O)c3s2)cc1 do in these assays?
MITF act: -11; PHOSPHO1 inh: 22; esBAF inh: -68; A3G deaminase: -3; Wnt act: 8; A3A deaminase: -1

What do the screens show for `CCCCCCOC(=O)Sc1nc2ccccc2o1`?
PHOSPHO1 inh: 86*; esBAF inh: 40; A3G deaminase: -4; Wnt act: inconclusive; A3A deaminase: -4

What do the screens show for `Cc1nc(S(=O)(=O)Nc2ccccc2C(=O)NCC2CC2)cn1C`?
MITF act: -1; PHOSPHO1 inh: 63*; esBAF inh: -3; A3G deaminase: -2; Wnt act: 3; A3A deaminase: 1

Screening results: PubChem BioAssay, several laboratories
